Compound activity: PubChem, National Center for Advancing Translational Sciences (NCATS)
Hits are enriched below; roughly 3.9% of the tested compounds scored in any of these assays.
Tb PFK inh = T. brucei PFK enzyme inhibition. Potency, µM (titrated, usually from 57.5 µM), most hits filed as inhibitors. T. brucei PFK, ADP-Glo luminescence. AID 485367. 330,000 tested, 0.17% active. O15648; note: nearly all actives have a fitted effect of over 60% in size
Target sequence (O15648 whole entry, looked up): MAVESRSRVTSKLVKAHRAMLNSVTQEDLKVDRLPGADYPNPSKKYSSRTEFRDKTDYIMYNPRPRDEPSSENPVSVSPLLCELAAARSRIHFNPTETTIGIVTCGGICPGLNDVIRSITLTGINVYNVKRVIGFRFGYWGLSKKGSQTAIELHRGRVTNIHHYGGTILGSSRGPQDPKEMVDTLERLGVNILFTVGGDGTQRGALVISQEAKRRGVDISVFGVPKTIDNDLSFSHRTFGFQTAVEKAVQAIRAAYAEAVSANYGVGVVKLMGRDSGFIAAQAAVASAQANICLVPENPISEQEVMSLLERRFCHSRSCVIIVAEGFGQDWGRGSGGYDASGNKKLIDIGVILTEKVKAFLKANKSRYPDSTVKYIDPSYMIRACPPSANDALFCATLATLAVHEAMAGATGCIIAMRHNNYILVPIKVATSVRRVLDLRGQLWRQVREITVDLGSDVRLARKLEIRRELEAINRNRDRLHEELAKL
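Luminescent ADP detection (ADP-Glo, two-step: ATP depletion then ADP-to-ATP conversion for luciferase) reported PFK activity after 45 min room-temperature reaction of 1.25 nM enzyme with 0.5 mM F6P and 0.1 mM ATP at pH 8.0.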
PLK1 PBD block = blocks phosphopeptide binding to human PLK1 polo-box domain. P53350. Plk1 PBD binding of FITC phosphopeptide, fluorescence polarization. 360,000 tested, 2.8% active. Potency, µM, most hits filed as inhibitors. AID 720504; note: series mostly up to about 57 µM; nearly all actives have a fitted effect of over 65% in size
BRCA1 expr up = BRCA1 expression activation. MCF7-BRCA1-FFLuc reporter, luminescence, 48 h; response scale: scaled: vehicle 0%, 10 µM genistein 100%. Potency, µM (highest dose often 46.1 µM), most hits filed as activators. 380,000 tested, 1.1% active. AID 624202; note: nearly all actives have a fitted effect of over 80% in size
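Activators of BRCA1 expression were detected as increased firefly luciferase luminescence in engineered MCF7 cells after 48 h compound incubation. Signals were scaled to genistein 10 microM as full activation.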
VDR inhibitor = inhibitors of human vitamin D receptor; VDR-SRC2-3 peptide fluorescence polarization, 2 h; Potency, µM, actives largely listed as inhibitors; 400,000 tested, 0.93% active; AID 504847
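Two reagent solutions held at 4 deg C in the dark were dispensed, compounds pinned at 23 nl, and the mixture incubated 2 h at room temperature. Read-out: fluorescence polarization of VDR–SRC2-3 peptide binding.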
Large screens that a line does not name were inactive. Calls come from the whole dose curve; as a rule, active = well fitted curve in the direction sought with a large enough effect; inconclusive = small, poorly fitted or top-dose-only effect, or another doubt; inactive = no such curve, though single readings can be large; an effect the other way counts as inactive or inconclusive.

COc1cc(OC2CCN(C(C)=O)CC2)ccc1C(=O)N1CCC(N2C(=O)OCc3ccccc32)CC1	none (no result: Tb PFK inh, PLK1 PBD block, BRCA1 expr up)
CCc1nnc(NC(=O)CCc2nc(C3=CCN(C)CC3)no2)s1	none
C[CH2][Hg][S]c1ccccc1C(=O)O	PLK1 PBD block 2.7µM, VDR inhibitor 79µM (no result: Tb PFK inh)
COC(=O)c1nc(-c2ccc3c(n2)C(=O)C(N)=C(OC)C3=O)c(N)c(-c2ccc(OC)c(OC)c2O)c1C	VDR inhibitor 10µM
O=c1[nH]c(=O)n(-c2ccccc2)c(O)c1/C=C1/C(c2ccccc2)=Nc2ccccc21	PLK1 PBD block 11µM, VDR inhibitor inconclusive
CCCCCCCCCCCCCCCCOC[C@@H](COP(=O)([O-])OCC[N+](C)(C)C)OC(C)=O	none (no result: Tb PFK inh, PLK1 PBD block, BRCA1 expr up)
CCC(Oc1ccc(Cl)cc1)C(=O)OC1CC2CCC(C1)N2C (centres undefined)	none (no result: Tb PFK inh, PLK1 PBD block, BRCA1 expr up)
CC(=O)c1ccc2c(c1)C1C(Cl)C(Sc3ccccc3[N+](=O)[O-])CC1C(C(=O)O)N2 (centres undefined)	PLK1 PBD block 27µM
CC(C)N(Cc1ccccc1)C(=O)CCS(=O)(=O)c1ccc2c(c1)oc(=O)n2C	PLK1 PBD block 17µM
C=C[C@@H]1CN2CC[C@H]1C[C@H]2[C@H](O)c1ccnc2ccccc12	none (no result: Tb PFK inh, PLK1 PBD block, BRCA1 expr up)
COc1ccc(CCN2CCCC(CN(C)C(=O)c3cc(C)oc3C)C2)cc1 (centres undefined)	BRCA1 expr up 7.9µM
O=C(C1CCCCC1)N1CCC(c2nc3c(nnn3Cc3c(F)cccc3Cl)c(=O)[nH]2)CC1	PLK1 PBD block inconclusive
CC(C)OC(=O)C(O)(c1ccc(Cl)cc1)c1ccc(Cl)cc1	none (no result: Tb PFK inh, PLK1 PBD block, BRCA1 expr up)
O=C1Nc2ccc(Cl)cc2C(c2ccccc2)=NC1O (centres undefined)	none (no result: Tb PFK inh, PLK1 PBD block, BRCA1 expr up)
Cc1cccc(-n2c(O)c(C)c(=O)[nH]c2=S)c1	PLK1 PBD block 12µM
CC1CC[C@@]2(OC1)O[C@@H]1[C@@H](O)[C@H]3C4CC[C@H]5C[C@@H](O[C@@H]6O[C@H](CO)[C@H](O[C@@H]7O[C@H](CO)[C@@H](O)[C@H](O[C@@H]8OC[C@@H](O)[C@H](O)[C@H]8O)[C@H]7O[C@@H]7O[C@H](CO)[C@@H](O)[C@H](O[C@@H]8O[C@H](CO)[C@@H](O)[C@H](O)[C@H]8O)[C@H]7O)[C@H](O)[C@H]6O)[C@H](O)C[C@]5(C)C4CC[C@]3(C)[C@H]1[C@@H]2C (some centres undefined)	none (no result: Tb PFK inh, PLK1 PBD block, BRCA1 expr up)
O=C(O)c1cccc2c1NC(C(=O)O)C1CC(Sc3ccccc3[N+](=O)[O-])C(Cl)C21 (centres undefined)	Tb PFK inh inconclusive, PLK1 PBD block 8.4µM
O=c1[nH]c(=S)n(-c2ccc(Cl)cc2)c(O)c1C=Nc1ccc(N2CCOCC2)cc1	PLK1 PBD block inconclusive
CCCCCn1cc(C(=O)C(=O)N2CCOCC2)c2ccccc21	none
c1cc(CN2CCC3(CCNCC3)CC2)ccn1	none (no result: Tb PFK inh, PLK1 PBD block, BRCA1 expr up)
Cc1[nH]n(-c2ccccc2)c(=O)c1C(c1cccc([N+](=O)[O-])c1O)c1c(C)[nH]n(-c2ccccc2)c1=O	Tb PFK inh inconclusive, PLK1 PBD block 8.4µM, VDR inhibitor inconclusive
COc1ccc(/C=C/C=C2C(=O)NC(=S)NC2=O)cc1	PLK1 PBD block 0.53µM, VDR inhibitor inconclusive (no result: Tb PFK inh)
CN1C2CCC1C(C(=O)O)C(O)C2 (centres undefined)	none
Cc1ccc(CC2C(=O)N(C)C(=O)N(C)C2=O)s1	PLK1 PBD block 27µM, VDR inhibitor inconclusive
CCn1cc(C(=O)N2CCOCC2)c2ccccc21	none
CCN1C(=O)/C(=C/c2ccc(N(CC)CC)cc2OC)C(=O)NC1=S	PLK1 PBD block 1.1µM, VDR inhibitor inconclusive
Cc1cc(=O)oc2c1c(C)nn2-c1nn[nH]n1	PLK1 PBD block 11µM, VDR inhibitor inconclusive
O=C1NC(=S)NC(=O)C1Cc1ccccc1	PLK1 PBD block inconclusive, VDR inhibitor inconclusive (no result: Tb PFK inh)
O=C1NC(=S)N(c2ccc(F)cc2)C(=O)/C1=C/c1ccccc1O	none
COc1cccc(N2C(=O)NC(=O)C3(Cc4cc(C)ccc4N(C)C3)C2=O)c1 (centres undefined)	none
O=c1c2cc(N3CCOCC3)ccc2[nH]c(=S)n1Cc1ccc(Cl)cc1	BRCA1 expr up 11µM
C[C@@]12CC(c3ccoc3)OC(=O)C1CC[C@@]1(C)C2C2C=C[C@@]1(O)C(=O)O2 (some centres undefined)	none (no result: Tb PFK inh, PLK1 PBD block, BRCA1 expr up)
O=c1[nH]c(=S)[nH]c(O)c1/C=C1/C=c2ccccc2=N1	PLK1 PBD block 1.3µM
CCCCC[C@@H](/C=C/C=C\CCCCCCCC(=O)O)OO	none (no result: Tb PFK inh, PLK1 PBD block, BRCA1 expr up)
COC(=O)C1=Nc2ccccc2/C1=C\c1c(O)n(-c2ccc(OC)cc2)c(=O)[nH]c1=O	PLK1 PBD block 3.4µM, VDR inhibitor inconclusive
Cc1cc(C(C#N)c2ccc(Cl)cc2)c(Cl)cc1NC(=O)c1cc(I)cc(I)c1O (centres undefined)	PLK1 PBD block inconclusive, VDR inhibitor inconclusive
